Assay results from article PMC7819943, “Rice protein-binding microarrays: a tool to detect cis-acting elements near promoter regions in rice”.
The full ranking holds about 68,000 sequences; the median of “fluorescence intensity (a.u.)” is about 9,100, and the highest 2% start at about 16,000. The sample holds the highest values, similar sequences and a random draw of the others, so the mix is not that of the screen.

What follows are sequences tested against OsWRKY34 (Oryza sativa, UniProt Q0JBA9 1-250) (assay: protein-binding microarray (RPBM); PBS, 2% BSA, 51.3 ng/ul salmon testes DNA, 50 uM zinc acetate, 200 nM TF, 25 C, 1 h; high values mean tight binding). Conditions: protein: recombinant; tags: N-terminal polyhistidine and DsRed monomer fusion (pET32a); label: CyDye5-dUTP incorporated in the synthesized complementary strand; 3' TTTTT single-stranded linker to array surface; dsDNA, one strand shown.
How it was run: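 Ni–NTA purification followed expression in E. coli BL21-CodonPlus of transcription factors fused N-terminally to a polyhistidine tag and DsRed. At 200 nM in PBS with 2% BSA, salmon testes DNA and 50 µM zinc acetate, the protein was incubated for 1 h at 25 °C with a custom Agilent array that had been primer-extended with Cy5-dUTP and blocked with 2% BSA. After washing, the array was read on an Axon 4000B scanner. The binding signal is per-feature fluorescence intensity in arbitrary units.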

OsWRKY34, sequence (Q0JBA9 entry or part of it): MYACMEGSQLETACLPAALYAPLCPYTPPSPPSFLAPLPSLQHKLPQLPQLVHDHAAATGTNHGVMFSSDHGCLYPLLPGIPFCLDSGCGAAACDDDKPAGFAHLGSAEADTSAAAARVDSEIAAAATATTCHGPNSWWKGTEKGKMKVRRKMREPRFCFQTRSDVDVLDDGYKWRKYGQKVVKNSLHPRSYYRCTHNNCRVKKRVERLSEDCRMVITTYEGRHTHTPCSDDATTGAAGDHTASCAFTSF

| Sequence | binding signal |
| --- | --- |
| ATTTGACACCGTTAACCTTTTAGCACATGTTTGACCGTTCCGGAGTCACCTAGTGCAG | 11900 fluorescence intensity (a.u.) |
| ATCTGGTAACTCAAGTGCTCTCTTCCTGACTGCTGCAGCACGGAGTCACCTAGTGCAG | 9470 fluorescence intensity (a.u.) |
| CCTTTTGTCAGTCTAGCCAAAGATCTAGGATCTTCAACACCGGAGTCACCTAGTGCAG | 8100 fluorescence intensity (a.u.) |
| TCATTGTTCTCACTTCCTCGTCTTGAGCACTTGAGTCTCTCGGAGTCACCTAGTGCAG | 8420 fluorescence intensity (a.u.) |
| CGCCGCTGCCGTTGACCGTGTTCCGGCACTTCTTCACGACCGGAGTCACCTAGTGCAG | 17400 fluorescence intensity (a.u.) |
| ACAGCTTAAAATTTCCTCCTCCGCCCAAAAACCCTCTCGACGGAGTCACCTAGTGCAG | 24300 fluorescence intensity (a.u.) |
| AGTGTTAGTTGACTGTTAGTCAAAGGTTAGTTTTTTTCGTCGGAGTCACCTAGTGCAG | 9180 fluorescence intensity (a.u.) |
| GTGTTGTGTTTATTTTTTTATAATATCCATGATTGTAATCCGGAGTCACCTAGTGCAG | 9640 fluorescence intensity (a.u.) |
| AATTTTGACTTTTTCTTGACTAATTAGGCCATCCGATGGGCGGAGTCACCTAGTGCAG | 17800 fluorescence intensity (a.u.) |
| GTGGAGTTGCTTTCTCCTCCTCCTTGTTTGGGTTGGGTGCCGGAGTCACCTAGTGCAG | 11900 fluorescence intensity (a.u.) |
| CCACGCCGCACCCACCCACTGCCCGTTCCGTTCCGGCGACCGGAGTCACCTAGTGCAG | 10900 fluorescence intensity (a.u.) |
| ATGGAATCGATCACCTGCAATGCAACACCGTGCCATAATCCGGAGTCACCTAGTGCAG | 8520 fluorescence intensity (a.u.) |
| ACATAACCCCGTCATCTCGGCGACCCTCTCTCGTGGTCGCCGGAGTCACCTAGTGCAG | 8540 fluorescence intensity (a.u.) |
| ATGTGGGTGTGGCATTGTTGGTGTCGGCTGCGCCGCAGCCCGGAGTCACCTAGTGCAG | 9630 fluorescence intensity (a.u.) |
| CTCGTTTACCTTACTCTCGCTTAGTTCGTTGAGGCATTTCCGGAGTCACCTAGTGCAG | 14900 fluorescence intensity (a.u.) |
| CGCCCCTTGATTCGCCTCGTTTTTTCTTTTCCCTTTTTTTCGGAGTCACCTAGTGCAG | 9920 fluorescence intensity (a.u.) |
| TTCCTCCGTTTTCTCCGTTCGTCTTCCTCCGCTTCCGAAGCGGAGTCACCTAGTGCAG | 18000 fluorescence intensity (a.u.) |
| CCCATTATTTTTTATACCTTTATTTATCTTCTGTGTTTTTCGGAGTCACCTAGTGCAG | 13500 fluorescence intensity (a.u.) |
| TGTCCACACTTCCCAACTCATTAAATAGTTTGTTTTTTGACGGAGTCACCTAGTGCAG | 8320 fluorescence intensity (a.u.) |
| CGCAACCCCAAGCACTGGTGTTCTACATTCAATCAATCATCGGAGTCACCTAGTGCAG | 38500 fluorescence intensity (a.u.) |
| GCGGCGCGGTGCGCTCGGGTGGGGCCGGTCGACGTCTGCACGGAGTCACCTAGTGCAG | 8120 fluorescence intensity (a.u.) |

| Sequence | binding signal |
| --- | --- |
| ACGGTGTATATTTGTGGTGTGGCGGGTGTGGCATTGGATTCGGAGTCACCTAGTGCAG | 16700 fluorescence intensity (a.u.) |
| GCAGGCGGCGGAGGATTTTTGGGAGGGGAAAACGGCGAGTCGGAGTCACCTAGTGCAG | 8540 fluorescence intensity (a.u.) |
| GACTAATAGCTTCAGTTTTGCATGCGATGGCCACTCAAATCGGAGTCACCTAGTGCAG | 10100 fluorescence intensity (a.u.) |
| GTATGACTTCTCCGTTTTTATATTTGCACTAATTTTTTAACGGAGTCACCTAGTGCAG | 11200 fluorescence intensity (a.u.) |
| AGCCACGACCCAATCTTCGCTGCGGTTGACTTTAAATTAACGGAGTCACCTAGTGCAG | 9760 fluorescence intensity (a.u.) |
| ATAATAATATTTTTCACCTATGCCATACTTCTTTTGTCAACGGAGTCACCTAGTGCAG | 8040 fluorescence intensity (a.u.) |
| TTTCTCCGTCGTCTTCCTCTACTGGTTCTATGTCTTCTCACGGAGTCACCTAGTGCAG | 18800 fluorescence intensity (a.u.) |
| GCCAAGCCTTTTTCTTCTACTCTTTTTGGCATGGAACTCACGGAGTCACCTAGTGCAG | 8350 fluorescence intensity (a.u.) |
| CATTGTTCCTCACAGGATCAGGGGTGGAGAGTGAAGAGAGCGGAGTCACCTAGTGCAG | 8070 fluorescence intensity (a.u.) |
| ATTTGTTTCTAAATATTTGACACCGTTGACTTTTTAGCACCGGAGTCACCTAGTGCAG | 24100 fluorescence intensity (a.u.) |
| TTTTGGTGGGTGGGTTTGGGACGTTGGATTGGTGGTGGACCGGAGTCACCTAGTGCAG | 12600 fluorescence intensity (a.u.) |
| TGCCGCTGCCGCCGTGTGCCCGAGCGAGCCCACGCCCACACGGAGTCACCTAGTGCAG | 8340 fluorescence intensity (a.u.) |
| AAAACACCAAATTAGTTTTATTAAAACTAACTTTCAAATACGGAGTCACCTAGTGCAG | 11900 fluorescence intensity (a.u.) |
| GCCTATCCACAACATCGTCGCAGGCCTTCTTTTTCCCTCGCGGAGTCACCTAGTGCAG | 8320 fluorescence intensity (a.u.) |
| CAGCCATCGCCTCCCCGACTCCCGTCGTTGTCCACCCCGTCGGAGTCACCTAGTGCAG | 8260 fluorescence intensity (a.u.) |
| GTGGTGGTGGTGTGTGAGCTCGGGGCTTGGGGTTTTGCGGCGGAGTCACCTAGTGCAG | 13300 fluorescence intensity (a.u.) |
| GACTCTTGCGATTCCCTCTGTTGAACTTGTTCGTTCTCCTCGGAGTCACCTAGTGCAG | 10600 fluorescence intensity (a.u.) |
| TCTCTTCTTCTTCTCCAACTTCTTTTTTCTCTTCTTCTTCCGGAGTCACCTAGTGCAG | 9680 fluorescence intensity (a.u.) |
| TGGGAGTGTTGTTATTCTCGTGCGCGTTGTGGTTAGTGGGCGGAGTCACCTAGTGCAG | 9630 fluorescence intensity (a.u.) |
| TGGTTCTTGCTCTTGTTCTTGCTGCTGCTGCTTTTGCTCTCGGAGTCACCTAGTGCAG | 9380 fluorescence intensity (a.u.) |
| TATGACGTCGTTGACTTTTTAACCAACGTTTGACCATCGTCGGAGTCACCTAGTGCAG | 32900 fluorescence intensity (a.u.) |
